{"source": "the OligoGym collection", "data": [{"molecular_target": "COL20A1", "experiment": "pooled miR-30 sensor sort-seq; sequence = guide strand", "settings": "shRNA", "values": [{"sequence": "TAGACGTCACTGACCCGTCTTG", "sensor-assay potency score (higher = more potent)": -0.759}, {"sequence": "TTGAACTTGCTCTCTTCCCAGG", "sensor-assay potency score (higher = more potent)": -1.19}, {"sequence": "TTGAAGAGCGTGAAGGTCGGGG", "sensor-assay potency score (higher = more potent)": 0.169}, {"sequence": "TAGGTCAGGGACTTCTTCCCGG", "sensor-assay potency score (higher = more potent)": -0.568}, {"sequence": "TAGAGCCTGACCTTGGAGCGGC", "sensor-assay potency score (higher = more potent)": -0.375}, {"sequence": "TATCTGAACTTGGAAATGCTAC", "sensor-assay potency score (higher = more potent)": -0.775}, {"sequence": "TCAATCACAAACTCCCTCCGAG", "sensor-assay potency score (higher = more potent)": 0.439}, {"sequence": "TCGAACTTTGACACGTGTGAGG", "sensor-assay potency score (higher = more potent)": -1.19}, {"sequence": "AGCAGTGTGCACATCGTCCTGG", "sensor-assay potency score (higher = more potent)": -0.7}]}]}
